High-throughput results (PubChem)
Giardia killer: kills Giardia lamblia. Giardia lamblia trophozoite viability. activity change, % at 7.66 µM, hits read low. 340,000 tested, 0.15% active. AID 540267; in the data active = activity change below about -80%; inconclusive = between about -30% and that limit;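 also: parasites exposed to compound for two days anaerobically before the ATP read; % is scaled to controls: 0 for no effect and ±100 for the full control effect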
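Luminescence from cellular ATP indicates surviving trophozoites (100 cells/well) following 48 hrs anaerobic compound treatment at 37 deg C; signal develops 15-30 min at room temperature.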
SW480 rereplic: DNA re-replication induction in SW480 cells. SW480 DNA re-replication, Hoechst DNA content imaging, 48 h. 340,000 tested, 1.8% active. Potency, µM (series often up to 46.1 µM), without a hit: top-dose re-replication activation, usual class: activators; also: potency is read from the fitted curve at half-maximal effect; % of control where 0% means no effect; nearly all actives have a fitted effect of over 55% in size
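First, 250 cells per well were seeded. Next, compound or vehicle (23 nL) was pinned in, plates sat 48 hr at 37 C. Finally Hoechst was added for 40 min before fluorescence scanning.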
MCF10A rereplic: inducers of DNA re-replication in MCF 10A breast cells. MCF 10A DNA re-replication, Hoechst nuclear intensity, 48 h. Potency, µM (series often up to 46.1 µM), for the others: at the highest dose activity, positive = re-replication, actives largely listed as activators. 350,000 tested, 2.9% active; also: potency is read from the fitted curve at half-maximal effect; % of control where 0% means no effect; nearly all actives have a fitted effect of over 50% in size
uPA surface inh: blocks generation of uPA at the cell surface | cell surface uPA generation assay, qHTS | 330,000 tested, 0.31% active | Potency, µM (top dose mostly 38.3 µM), for inactives: top-dose activity change, negative = inhibition, usual class: inhibitors; active = well fitted inhibition curve with a large enough effect; inconclusive = small, poorly fitted or top-dose-only effect; inactive = no such curve, though single readings can be large or run the other way; tested in mouse RAW 264.7 cells; also: potency is read from the fitted curve at half-maximal effect; % is scaled to controls: 0 for no effect and ±100 for the full control effect; nearly all actives have a fitted effect of over 55% in size
Starred values were filed as active, the others as inactive; u = inconclusive; x = not tested or not shown; ! = not confirmed by another sample; [ ] = remark or other dose. The list is not random: actives were taken first. Their share in the collection is about 4.3%. Unless noted, calls follow the shape of the dose curve; as a rule, active = well fitted activation curve with a large enough effect; inconclusive = small, poorly fitted or top-dose-only effect; inactive = no such curve, though single readings can be large or run the other way.

SMILES	Giardia killer	SW480 rereplic	MCF10A rereplic	uPA surface inh
CCn1c2ccccc2c2cc(/C=N/NC(=O)c3ccccc3C)ccc21	-19	13µM*	4.6µM*	-10%
COC(=O)C1=C[C@@H](C(=O)OC)[C@H]2C3=C(C(=O)[C@@]2(C)NC(=O)c2ccccc2)[C@H](C)C(C(=O)OC)=C(C(=O)OC)[C@@H]3C1	-4	x	x	x
Oc1ccc(/C=C/c2ccc3ccccc3n2)cc1	u	18µM*	u	u
O=C(CSc1nnc(-c2ccncc2)o1)Nc1cccc(F)c1	-1	-22%	-6%	2%
Cn1c(=O)[nH]c(=O)c2c1nc(N1CCN(CCO)CC1)n2Cc1ccccc1Cl	4	-16%	0.65µM*	5%
O=C1N=C(N2CCCCC2)S/C1=C/C1=Cc2ccccc2OC1	-6	23%	18µM*	-3%
Cc1ccccc1CN(C)CC(=O)Nc1ccccc1-c1ccccc1	19	12%	15µM*	1%
O=C(O)c1cc(=O)c2cccc(O)c2[nH]1	4	x	x	x
O=C(/C=C/c1ccccc1)Nc1ccc(Br)cn1	-17	5.8µM*	2.1µM*	1.6µM*
Cc1cccc(C)c1OCC(=O)Nc1ccc2c(c1)OCCO2	1	80%	15µM*	-29%
Cc1cccc(NC(=S)N/N=C/c2ccc([N+](=O)[O-])s2)c1	-21	u	u	-8%
O=S(=O)(c1ccc(F)cc1)N1CCN(c2nc(-c3ccccc3)nc3ccccc23)CC1	2	x	x	x
CCOC(=O)c1cnc2c(C)cc(Cl)cc2c1NCCCN1CCOCC1	1	0%	23µM*	-5%
CC(=O)N(c1ccc2ccccc2c1)C1SC(=O)N(c2cccc(C)c2)C1=O (centres undefined)	6	x	x	x
CCCOc1ccccc1C(=O)N1CCCCC1CCN1CCCCC1 (centres undefined)	-25	x	x	x
Cc1c(I)c(=O)n(-c2ccccc2)n1C	x	-8%	-1%	x
NNc1nc2c(-c3ccc(Cl)cc3)nnn2c2ccccc12	18	8.2µM*	5.8µM*	-20%
CC(c1ccco1)N(C(=O)c1ccccc1NS(=O)(=O)c1ccc(Cl)c([N+](=O)[O-])c1)c1ccccn1 (centres undefined)	-13	3%	23µM*	-1%
O=C(NC(Cc1ccccc1)C(=O)N1CCN(c2ccccc2O)CC1)c1ccccc1 (centres undefined)	16	-396%	u	0%
CCN(CC)CCNC(=O)C(Cl)=C1C(Cl)=C(Cl)C(Cl)=C1Cl	15	12µM*	10µM*	-9%
COCCCn1c(=N)c(C(N)=S)cc2c(=O)n3cccc(C)c3nc21	2	16µM*	u	-7%
CN(C)c1oc(/C=C/c2ccccc2)nc1C#N	-4	15µM*	u	-6%
COCc1ccc(C(=O)NCC2(N3CCCCC3)CCCCC2)cc1	-5	1%	14%	3%
Cc1c(C(=O)N/N=C/c2c(O)ccc3ccccc23)nnn1-c1nonc1N	32	0.73µM*	-1%	-14%
CC(=O)OCC(NC(=O)C1CCCN1C(=O)OC(C)(C)C)C1OC(n2ccc(=O)[nH]c2=O)C(OC(C)=O)C1OC(C)=O (centres undefined)	16	x	x	x
SMILES	Giardia killer	SW480 rereplic	MCF10A rereplic	uPA surface inh
ClC1(Cl)CC1CSc1nnc(-c2ccncc2)o1 (centres undefined)	-13	0%	-1%	-11%
COc1ccc(COC(=O)C2=C(C)NC(=O)NC2c2cc(OC)ccc2OC)cc1 (centres undefined)	-12	-11%	0.52µM*	5%
CC(CN1CCCCC1)OC(=O)CCc1ccccc1 (centres undefined)	-4	4%	22%	1%
CCCC1CCC(=NNC(=O)CNc2ccc(OC)cc2)CC1 (centres undefined)	-11	15µM*	-71%	3%
O=c1cc(SCc2ccc(Cl)cc2Cl)nc[nH]1	-2	-8%	15%	-5%
COc1cc(OC)c(OC)cc1/C=C/C(=O)OCC(=O)Nc1c(C)n(C)n(-c2ccccc2)c1=O	-9	-11%	3%	-14%
Cc1ccc(OCC(=O)Nc2sc3c(c2C#N)CC(C)(C)NC3(C)C)cc1	-5	3%	2%	-5%
COc1ccc2cc(C(C)C(=O)O)ccc2c1 (centres undefined)	-9	-55%	-3%	19%
CCN(Cc1ccccc1)C(=S)NC(=O)c1ccccc1Br	28	12µM*	15%	-3%
CNc1nc(-c2ccc3c(c2)CCN3C(=O)c2ccc(F)cc2)cs1	-16	-7%	6%	8%
O=C1[C@@H]2[C@H]3CC[C@H](C3)[C@@H]2C(=O)N1O	4	u	1.2µM*	3%
COCCn1c(SCCCc2ccccc2)nc2c1c(=O)[nH]c(=O)n2C	12	-5%	3%	1%
CCCCCCc1cc2cc(C(=O)Nc3ccc(OC)cc3)c(=O)oc2cc1O	-19	15µM*	0.73µM*	-3%
O=C(CNC(=S)N(Cc1ccccc1)Cc1ccccc1F)NCc1ccccc1	19	-1%	u	2%
O=C(c1ccc2c(c1)OCO2)N1CCC(Cc2ccccc2)CC1	-1	-10%	1%	-6%
O=C(Nc1nc(-c2ccccn2)cs1)c1ccc([N+](=O)[O-])o1	u	u	2.3µM*	-9%
Cc1ccc2nc3c(cc(C(=O)NC4CCS(=O)(=O)C4)n3Cc3ccccc3)c(=O)n2c1 (centres undefined)	-4	23µM*	23µM*	0%
O=[N+]([O-])c1cc(Cl)c2cccnc2c1O	-11	u	2.6µM*	-9%
CCN(CC)c1ccc(NC(=O)CSc2nc(C3CC3)nc3ccccc23)cc1C	15	8.2µM*	6.5µM*	-18%
O=C(CCCN1CCC(C(=O)c2ccc(F)cc2)CC1)c1ccc(F)cc1	-8	-25%	21µM*!	-18%
COc1cc(/C=C/C(=O)OCC(=O)N2c3ccccc3CC2C)cc(OC)c1OC (centres undefined)	-1	u	17%	10µM*
Cc1onc(-c2ccccc2Cl)c1C(=O)N[C@H]1C(=O)N2[C@H]1SC(C)(C)[C@H]2C(=O)O	x	-6%[20.6 µM]	-1%[20.6 µM]	x
Cc1ccc(NC(=O)CN2C(=O)S/C(=C\c3ccc(-c4cccc(C(=O)O)c4C)o3)C2=O)cc1C	-22	u	13µM*	2%
O=C(CSc1c2c(nc3cc(Cl)ccc13)CCCC2)NCCCN1CCOCC1	-3	u	23µM*	u
O=C(N/N=C\c1ccc([N+](=O)[O-])o1)c1cncc(Br)c1	u	26%	u	-9%
OCCNCCO	-17	-1%	u	12%
CN(C)C/C=C/C(O)(c1ccccc1)c1ccccc1	26	4%	16µM*	3%
